Values without a mark were called inactive. Calls of active or inactive are those of the source. Calls come from the whole dose curve; as a rule, active = well fitted inhibition curve with a large enough effect in the repeat runs (not every such curve was filed as active); inconclusive = weak or mixed curves; inactive = flat fitted curve, though single readings scatter.
% is set by controls: 0 for no effect and ±100 for the full control effect.

Thyrotropin-releasing hormone receptor (Homo sapiens), sequence (P34981 whole entry, looked up): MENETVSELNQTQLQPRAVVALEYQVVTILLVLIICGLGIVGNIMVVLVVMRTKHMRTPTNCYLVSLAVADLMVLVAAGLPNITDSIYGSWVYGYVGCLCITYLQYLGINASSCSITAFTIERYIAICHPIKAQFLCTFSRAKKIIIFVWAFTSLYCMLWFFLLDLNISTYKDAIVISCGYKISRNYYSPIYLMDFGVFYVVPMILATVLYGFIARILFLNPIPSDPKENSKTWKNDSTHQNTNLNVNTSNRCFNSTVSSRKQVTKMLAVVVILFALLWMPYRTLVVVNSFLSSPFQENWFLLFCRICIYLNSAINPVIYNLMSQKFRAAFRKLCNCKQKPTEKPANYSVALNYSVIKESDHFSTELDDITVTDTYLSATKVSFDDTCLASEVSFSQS

This test addresses Thyrotropin-releasing hormone receptor (Homo sapiens) (UniProt P34981). Description: qHTS assay to identify small molecule antagonists of the thyrotropin-releasing hormone receptor (TRHR) signaling pathway (AID 1346877). The note with it: TRHR-HEK293, TRH-induced calcium fluorescence, antagonist mode; series mostly up to 51.3 µM. An excerpt: National Center for Advancing Translational Sciences [NCATS]
NIH Chemical Genomics Center [NCGC]
U.S. Environmental Protection Agency [EPA]
National Institutes of Environmental Health Sciences [NIEHS]
National Toxicology Program [NTP]
U.S. Food and Drug Administration [FDA]
Thyrotropin-releasing hormone (TRH) receptor (TRHR) is a G-protein-coupled receptor which binds the tripeptide thyrotropin releasing hormone. TRHR is found in the brain and, when bound by TRH, acts (through phospholipase C) to increase intracellular inositol trisphosphate. It plays a crucial role in the anterior pituitary where it controls the synthesis and secretion of thyroid stimulating hormone and prolactin. The TRHR-Hek293 assay is a cell-based assay, and it has the potential to screen G protein-coupled receptors. A compound/drug can either activate (agonist) or suppress (antagonist) GPCRs that can be monitored by levels of intracellular calcium. In this assay, the Tox21 10K compound library was screened to identify potential TRHR antagonists.
Tox21 Assay Protocol Summary:
The TRHR-Hek293 cells were dispensed at 1500cells/4uL/well in 1536-well black-clear bottom plates using a Multidrop dispenser. After the assay plates were incubated at a 37 C/5% CO2 incubator for 18 hours, 4 uL of Dye-Loading Solution was added to each well. The plates were incubated at 37 C for 2 hours. For agonist mode, 23 nL of compounds dissolved in DMSO, positive controls or DMSO only was transferred to the assay plate by a pin tool. The fluorescence intensity in the plates was measured using FDSS 7000EX kinetic plate reader for 3 min at 1 sec intervals. For antagonist mode, 23 nL of compounds dissolved in DMSO, positive controls or DMSO only was transferred to the assay plate by a pin tool. After 5 min incubation at room temperature, 1 uL of TRH was added on the top of the cell/compound mixtures to achieve a final agonist concentration of 1 nM. The fluorescence intensity in the plates was measured using FDSS 7000EX kinetic plate reader for 3 min at 1 sec intervals. Each test compound was measured at 15 concentrations and in triplicates.
On the technique in general: Quantitative high-throughput screening tests each substance at several concentrations.
In the case of `O=C1c2ccccc2C(=O)C1c1ccccc1`, the outcome was inactive. Still for that read-out and setting: the value for `CC(=C(CCOC(=O)C(C)C)SSC(CCOC(=O)C(C)C)=C(C)N(C=O)Cc1cnc(C)nc1N)N(C=O)Cc1cnc(C)nc1N` was “inactive”; that for `c1ccc2c(c1)ccc1c3ccccc3ccc21` was “inactive”; that for `COc1cc2c(cc1OC)[C@@H]1CC(=O)[C@@H](CC(C)C)CN1CC2` was “inactive”. Turning to `Cc1cc(C(C)(C)C)c(O)c(C)c1CC1=NCCN1`, the result was inactive. Same read-out and setting: the value for `Cc1ccc(S(=O)(=O)O)c(C)c1` was “inactive”. As to `Cc1ccccc1C(=O)Nc1ccc(C(=O)N2CCCC(N(C)C)c3ccccc32)cc1` (stereo not given), the outcome was inactive. As to `COP(=O)(OC)OC(c1ccc(Cl)cc1)P(=O)(OC)OC` (stereo not given), the result was inactive. As to `Cc1ccccc1N=O`, the result was inactive. The same measure, in the same setting: the value for `C=CC(OCC)OCC` was “inactive”; that for `COc1ccc(S(=O)(=O)N2c3ccc(Cl)cc3[C@@](O)(c3ccccc3Cl)[C@H]2C(=O)N2CCC[C@@H]2C(N)=O)cc1OC` was “inactive”; that for `BrCc1cccc(Oc2ccccc2)c1` was “inactive”. Consider `O=C1O[C@@H]2[C@@H](O)[C@H](O)O[C@@H]2[C@H]1O`, for which the result was inactive.

Consider `OCCCCC(O)CO` (stereo not given), for which the result was inactive. Still for that read-out and setting: then `CCCCCCCCCCCCCC`, with “inactive”; and `CCCCCCCCC1CCC(=O)O1` (stereo not given), with “inactive”. Turning to `CCCC/C=C\CCCCCCCCCC=O`, the result was inactive. Still for that read-out and setting: then `COCCc1ccc(OCC2CO2)cc1` (stereo not given), with “inactive”; and `CC(C)=CCOC(=O)c1ccccc1`, with “inactive”; and `C=C(C)C(=O)OCCOP(=O)(O)OCCOC(=O)C(=C)C`, with “inactive”. The same measure, in the same setting: then `Nc1ccc(S(=O)(=O)Nc2ccc(Cl)nn2)cc1`, with “inactive”; and `CCN(C)C(=O)Oc1cccc([C@H](C)N(C)C)c1`, with “inactive”; and `C=Cc1ccccn1`, with “inactive”. Same read-out and setting: then `CCCOC(=O)C(C)O` (stereo not given), with “inactive”; and `CC(C)c1ccc2cc(C(C)C)ccc2c1`, with “inactive”. On to `O=S(O)(O)=S`, for which the activity, negative = inhibition was 1.85% [at 4.65 µM]. As for `Cc1c(I)c(=O)n(-c2ccccc2)n1C`, the result was inactive. On the same count and under the same terms, then `CC(CN)CC(C)(C)CCN` (stereo not given), with “inactive”; and `CC(=O)NCc1c(I)c(NC(C)=O)c(I)c(C(=O)O)c1I`, with “inactive”; and `c1ccc2nccnc2c1`, with “inactive”.

Turning to `CCCCCCCCC(=O)Cl`, the outcome was inactive. Still for that read-out and setting: then `Nc1nnc(-c2cccc(Cl)c2Cl)c(N)n1`, with “inactive”; and `CCOC(=O)CC(=O)c1ccccc1`, with “inactive”. On to `OCCC(F)(F)C(F)(F)C(F)(F)C(F)(F)C(F)(F)C(F)(F)C(F)(F)C(F)(F)F`, for which the outcome was inactive.

Take `CCC(C)NC(N)=O` (stereo not given): the outcome was inactive. The same measure, in the same setting: the value for `O=C1CCCC(=O)O1` was “inactive”; that for `C=COCCOCCOCCOC=C` was “inactive”; that for `Cc1cc(Cl)c(C)cc1Cl` was “inactive”. The same measure, in the same setting: then `C#CC(C)N(C)C(=O)Nc1ccc(Cl)cc1` (stereo not given), with “inactive”; and `CC(=O)NCCCCCC(=O)O`, with “inactive”.

The record behind these values is PubChem BioAssay (Tox21).
